Among the data in PubChem BioAssay AID1903 (Southern Research Specialized Biocontainment Screening …, 2009) are inhibition values, retold here.

Structures are written as SMILES. Values joined by “and” are separate entries in the source; they are usually repeats but may differ in a detail not shown here. Equal entries are not always repeated. Out of some 310,000 compounds screened, about 1,200 (0.39%) were called active. Only a sample is shown. Measured potencies and affinities stand elsewhere. A number with no mark means an inactive call. How the calls were made is not given here.

The target of this experiment is Large T antigen (Simian virus 40) (UniProt P03070). Description: TAg ATPase/helicase activity blockers – biochemical (AID 1903). The conditions noted are these: SV40 large T antigen ATPase/helicase inhibition assay; at 20 µM; active compounds read high.
Sequence of Large T antigen (Simian virus 40) (P03070 whole entry, looked up): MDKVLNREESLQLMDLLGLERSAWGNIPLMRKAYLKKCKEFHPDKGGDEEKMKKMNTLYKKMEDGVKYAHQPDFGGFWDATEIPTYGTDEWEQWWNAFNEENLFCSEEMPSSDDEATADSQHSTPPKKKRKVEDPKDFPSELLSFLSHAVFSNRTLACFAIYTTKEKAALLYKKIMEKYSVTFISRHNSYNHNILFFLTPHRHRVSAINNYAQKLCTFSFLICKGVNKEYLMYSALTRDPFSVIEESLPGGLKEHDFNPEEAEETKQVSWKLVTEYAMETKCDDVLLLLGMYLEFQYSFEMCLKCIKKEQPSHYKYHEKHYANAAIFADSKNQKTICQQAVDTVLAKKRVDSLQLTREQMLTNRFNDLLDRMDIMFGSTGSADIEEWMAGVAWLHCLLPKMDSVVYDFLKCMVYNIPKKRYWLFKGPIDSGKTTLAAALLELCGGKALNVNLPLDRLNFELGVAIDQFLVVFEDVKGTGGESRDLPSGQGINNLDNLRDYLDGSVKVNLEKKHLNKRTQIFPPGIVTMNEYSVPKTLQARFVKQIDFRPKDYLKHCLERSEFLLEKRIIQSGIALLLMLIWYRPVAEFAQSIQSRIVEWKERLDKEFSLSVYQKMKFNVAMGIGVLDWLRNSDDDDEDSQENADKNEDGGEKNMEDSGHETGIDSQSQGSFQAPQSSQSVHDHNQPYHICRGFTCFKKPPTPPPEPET
As usually defined, the inhibition is the drop in the measured response relative to a control, in per cent. In the case of `O=C(O)c1cnc(-c2ccccc2)nc1Sc1ccc(Cl)cc1`, the inhibition was 12.4%.

Take `CCOc1ccc(C(c2nnnn2C(C)(C)C)N2CCN(C(=O)c3ccco3)CC2)cc1` (centres undefined): the inhibition is 4.34%.

As for `CC(NS(=O)(=O)c1ccc(F)cc1)C(c1cccs1)N1CCOCC1` (centres undefined), the inhibition is -5.54%.

Take `COC(=O)c1ccccc1NC(=O)CCCCCn1nnc2ccccc2c1=O`: the inhibition was 26.9%.

Turning to `COc1cccc(CN(C)CC(=O)NCc2ccc(F)cc2)c1OC`, the inhibition was -3.04%.

As for `CC(=O)Oc1ccc(-c2cccc(C(=O)Oc3ccccc3)c2)cc1`, the inhibition was -7.54%.

For `CCN(CC)S(=O)(=O)c1ccc(NC(=O)COC(=O)CCc2cc(OC)c(OC)c(OC)c2)cc1`, the inhibition is 0.42%.

`O=[N+]([O-])c1ccccc1NCCOc1ccccc1`: the inhibition is 5.2%.

Regarding `COC(=O)c1ccccc1NC(=O)C/C(C)=N/NC(=O)CC#N`, the inhibition was 6.52%.

In the case of `CC(C)C[C@H](NC(=O)Nc1cccc(Cl)c1)C(=O)O`, the inhibition was 10.3%.

Regarding `O=C(CN1CCOCC1)Nc1ccccc1Cl`, the inhibition is 8.91%.

Regarding `NC(=O)N/N=C/c1ccc(-c2ccc([N+](=O)[O-])cc2)o1`, the inhibition was 12.1%.

`O=C(N/N=C/c1ccc(-c2cccc([N+](=O)[O-])c2)o1)c1ccccc1O`: the inhibition was 2.92%.

Take `NC(N)=N/N=C/c1cc([N+](=O)[O-])ccc1O`: the inhibition was 9.25%.

Take `O=C(N/N=C/c1ccc(O)cc1O)C1CC1`: the inhibition was 33.4%.

For the compound `CCCCn1c(N)c(N(CC(C)C)C(=O)C2CCN(S(=O)(=O)c3ccc(Cl)cc3)CC2)c(=O)[nH]c1=O`, the inhibition was 11.5%.

`O=C(NCC1CCCCC1)c1cccnc1`: the inhibition is 11.1%.

Consider `CCCC(=O)Nc1cc2c3c(c1)CC(=O)N3CCC2`, for which the inhibition is 8.54%.

For the compound `O=C(NCCO)C(=O)Nc1cc2c3c(c1)CC(=O)N3CCC2`, the inhibition was 7.7%.

On to `Nc1ccc(Nc2ccccc2)c(Cl)c1`, for which the inhibition was 19.8%.

Take `Cc1cc(C)cc(Nc2ccc(C(=O)O)cc2N)c1`: the inhibition was 23.9%.

`Cc1ccc(Nc2ccc(N)cc2S(=O)(=O)O)cc1`: the inhibition is 21.6%.

With `Cc1ccc(Nc2ccc(C(=O)O)cc2N)cc1`, the inhibition was -4.88%.

As for `CC(=O)c1c(NCCc2ccccc2)cc(C)oc1=O`, the inhibition was -0.81%.

In the case of `CCC(OC(=O)c1cccs1)C(=O)NCc1ccco1` (centres undefined), the inhibition was 8.42%.

As to `Cc1c(Cl)cccc1NC(=O)NC1CCCCC1`, the inhibition is 2.26%.

With `CCc1cccc2c(C(=O)CSc3nncn3-c3ccccc3OC)c[nH]c12`, the inhibition was 2.74%.

Take `COc1cccc(-n2cc(C(=O)NCCCOC(C)C)c3ccccc3c2=O)c1`: the inhibition is 11.2%.

With `O=C(/C=C/c1ccc(O)c(O)c1)OCCc1ccccc1`, the inhibition was 37.9%.

Take `O=C(/C=C/c1ccc(O)c(O)c1)OC(Cc1ccc(O)c(O)c1)C(=O)O` (centres undefined): the inhibition was 4.28%.

For `CN(CCCNS(=O)(=O)c1cccc2cccnc12)Cc1ccccc1`, the inhibition was -0.29%.

On to `O=C(Cn1c(=O)n(Cc2ccco2)c(=O)c2c3c(sc21)CCCCC3)Nc1ccccc1`, for which the inhibition was 51.6%.

As to `O=C(Cn1c(=O)n(Cc2ccco2)c(=O)c2c3c(sc21)CCCCC3)c1ccccc1`, the inhibition is 49.4%.

For the compound `CN1C(=O)C(CC(=O)NC2CCCCC2)N(C)C1=O` (centres undefined), the inhibition is -7.63%.

Consider `Cc1cccc(N=Cc2c(O)cc(C)oc2=O)c1`, for which the inhibition is 7.74%.

As to `CCOc1ccc(N=Cc2c(O)cc(C)oc2=O)cc1`, the inhibition is 18.6%.

Turning to `NC(=O)CN1CCN(S(=O)(=O)c2ccc(Cl)cc2)CC1`, the inhibition is 4.21%.

Regarding `COc1ccc(C2CC(=O)C=C(O)C2)cc1` (centres undefined), the inhibition was 6.5%.

On to `COc1ccc(C(C2C(=O)CC(C)(C)CC2=O)C2C(=O)CC(C)(C)CC2=O)cc1`, for which the inhibition was 25.9%.

In the case of `CC(=O)N(Cc1cccc(Br)c1)c1ccc(N2CCOCC2)c(Cl)c1`, the inhibition was 9.14%.

Take `Cn1c(COc2ccc3ccccc3c2)nnc1SCC(N)=O`: the inhibition was -1.72%.

As for `Cc1cccc(N=c2oc3cc(O)ccc3cc2C(N)=O)c1`, the inhibition is 22.6%.

`NC(=O)c1cc2ccc(O)cc2oc1=Nc1ccccc1`: the inhibition is 36.3%.

As to `CN(C)/C=N/c1c(C#N)cnn1-c1ccccc1`, the inhibition was 9.99%.

Turning to `CN(CC(=O)Nc1ccc(Cl)c(C(F)(F)F)c1)C(=O)C1CCC1`, the inhibition is 17.7%.

For `Cc1ccsc1/C=N/N=C/c1sccc1C`, the inhibition is -8.78%.

On to `Cc1ccc(N=Cc2sccc2C)cc1C`, for which the inhibition is 3.36%.

As to `Cn1c(N)c(S(=O)(=O)N2CCCC2)c(=O)n(C)c1=O`, the inhibition was 8.94%.

Consider `CCOc1ccccc1NC(=O)C1CCN(c2ccc(S(=O)(=O)N3CCCC3)cc2)CC1`, for which the inhibition was 5.71%.

In the case of `NC(=O)c1cc2cc(Br)ccc2oc1=NCc1ccccc1`, the inhibition is -0.91%.

`CC(=NCc1ccccc1)C1=C(O)COC1=O`: the inhibition is 5.76%.

Regarding `O=C(CCSc1ccc(Cl)cc1)N1CCN(c2ncccn2)CC1`, the inhibition was 0.35%.

As for `CCn1cc(CN2CCC(C(=O)Nc3ccc(Oc4ccccc4F)cc3)CC2)c(C)n1`, the inhibition is 10.4%.

Consider `COc1ccc2c(COC(=O)CCS(=O)(=O)c3ccc(C)cc3)cc(=O)oc2c1`, for which the inhibition was 6.52%.

As to `CCCC(=O)Oc1ccc2c(C)cc(=O)oc2c1`, the inhibition is 18.6%.

As to `COc1cc(C(C)=O)ccc1OCC(O)CN1CCN(c2c(C)cccc2C)CC1` (centres undefined), the inhibition is -5.73%.

For `OCCOc1ccc(C2=NCCO2)cc1`, the inhibition was -2.82%.

In the case of `CCN1CCN(CC(=O)Nc2ccc3c(c2)OCO3)C(=O)C1=O`, the inhibition is 3.32%.

For the compound `COc1ccc(Nc2cc3n(c(=O)n2)CCc2cc(OC)c(OC)cc2-3)cc1`, the inhibition is 10.4%.

On to `CCN(CC)c1ccc(Nc2cc3n(c(=O)n2)CCc2cc(OC)c(OC)cc2-3)cc1`, for which the inhibition was 31.5%.

As for `CCOc1ccc(N2C(=O)/C(=C/c3ccccn3)SC2=S)cc1`, the inhibition was 9.29%.

For the compound `COc1ccc(N2CCN(C(=O)CCc3ccc(S(=O)(=O)NC(C)C)cc3)CC2)cc1`, the inhibition was 11.6%.

`CC(C)CC(=O)Nc1ccnn1C1CCN(C(=O)c2ccc(F)cc2Cl)CC1`: the inhibition was 0.42%.

In the case of `O=C(NNC(=O)c1ccco1)c1ccc(NS(=O)(=O)c2cccs2)cc1`, the inhibition was 9.88%.

With `COc1ccc(NC(=O)c2sc(SCc3ccccc3)nc2N)cc1`, the inhibition is 1.41%.

As to `COc1ccc(NC(=O)c2sc(SC)nc2N)cc1`, the inhibition is 3.33%.

On to `CC(=O)Nc1ccc2nc(CN3CCN(CC=C(C)C)C(CCO)C3)ccc2c1` (centres undefined), for which the inhibition is 5.4%.

On to `COc1ccc(C(=O)NNC(=O)C(=O)NC(C)c2ccccc2)cc1OC` (centres undefined), for which the inhibition was -0.06%.

For the compound `O=C(O)c1ccc2c(c1)C(c1ccccc1)OC2=O` (centres undefined), the inhibition was 11%.

`COc1ccccc1CC(=O)Nc1ccc(-c2nnc(-c3ccco3)o2)cc1`: the inhibition was 5.22%.

As to `CCOc1ccc(CCNC(=O)c2cccc(S(=O)(=O)N3CCCC3)c2)cc1OCC`, the inhibition was 2.19%.

Turning to `COc1ccc2c(c1)c(=O)oc1cc(O)ccc12`, the inhibition is 10.3%.

Turning to `Cc1cc(=O)oc2cc(O)ccc12`, the inhibition was 17.8%.

Regarding `COc1ccc2c(c1)oc(=O)c1ccccc12`, the inhibition is 2.39%.

For the compound `O=c1cc(O)c2ccc(O)cc2o1`, the inhibition was 4.04%.

Regarding `Clc1ccccc1N1CCN(Cc2c[nH]c3ccccc23)CC1`, the inhibition was 1.73%.

As to `O=C(Cn1nnc(-c2ccccc2)n1)Nc1ccccc1N1CCOCC1`, the inhibition is -3.12%.

Regarding `C[N+]1=C(/C=C/Nc2ccccc2Cl)C(C)(C)c2ccccc21`, the inhibition is 21.8%.

With `COC(=O)c1ccc2c(c1)C(C)(C)C(/C=C/c1ccccc1O)=[N+]2C`, the inhibition is 21.7%.

For the compound `O=C(NC1CCCCC1)c1sc(=S)n2c1[nH]c(=O)c1ccccc12`, the inhibition was 6.27%.

Turning to `O=C(NCc1ccco1)c1sc(=S)n2c1[nH]c(=O)c1ccccc12`, the inhibition is 23.2%.

In the case of `Cc1ccc(N(C(=O)c2csnn2)C(C(=O)NC2CCCCC2)c2ccccn2)cc1C` (centres undefined), the inhibition is 4.41%.

On to `Cc1ccc2ccccc2[n+]1CCCS(=O)(=O)[O-]`, for which the inhibition is 5.88%.

As for `CCCCC[n+]1cccc2c3ccccc3ccc21`, the inhibition was 5.51%.

`CCCCCCCCCC[n+]1cccc2c3ccccc3ccc21`: the inhibition is 23.8%.

Turning to `[O-][n+]1c2ccccc2cc2ccccc21`, the inhibition is 3.6%.

Take `CN(C)C(=O)c1ccc(-c2nnc(NCc3ccccc3)c3ccccc23)cc1`: the inhibition is 17.7%.

In the case of `CCOC(=O)c1c(S(=O)(=O)NCC(=O)Nc2ccc(F)cc2)c(C)n(C)c1C`, the inhibition is 2.6%.

On to `CCOc1ccccc1NC(=O)Cn1c(=O)c(OCC)nc2cnccc21`, for which the inhibition was 13.5%.

Regarding `COc1ccc2ccccc2c1C1CC(=O)N2CN(C)CSC2=C1C#N` (centres undefined), the inhibition is 28.9%.

Consider `CN1CSC2=C(C#N)C(c3cccc(OCc4ccccc4)c3)CC(=O)N2C1` (centres undefined), for which the inhibition was 43.1%.

For `COc1ccc(Br)cc1C1CC(=O)N2CN(Cc3ccccc3)CSC2=C1C#N` (centres undefined), the inhibition is 35% and 18.8%.

For `COc1ccc(C2CC(=O)N3CN(c4ccccc4F)CSC3=C2C#N)cc1OC` (centres undefined), the inhibition was 51.3%.

`Cc1cccc(C(=O)N2CC3(C)CC2CC(C)(C)C3)c1` (centres undefined): the inhibition is 3.07%.

As to `O=C(c1cccc([N+](=O)[O-])c1)c1ccc2c(c1)OCCOCCOCCOCCO2`, the inhibition is 7.91%.

Regarding `Cc1cccc(N2CCN(C(=O)CCCn3c(=O)c4cccn4c4cccnc43)CC2)c1C`, the inhibition was 9.66%.

In the case of `CCN1CCN(C(=O)C2=CC(c3ccc(C)cc3)=NS(=O)(=O)N2C)CC1`, the inhibition was 16.5%.

With `CCN1C(=O)N[C@@H](CCc2ccccc2)[C@@H](C(=O)OC)[C@H]1C`, the inhibition is 23.2%.

On to `COc1cccc(NC(=O)CSCC(=O)Nc2ccccc2)c1`, for which the inhibition was 13.8%.
